In PubChem BioAssay:

Tests used:
[1] = system: Human papillomavirus type 1a protein E7 (residues 44-93); assay: small molecules binding HPV E7 44-93 – biochemical, small-molecule microarray, residues 44-93, 635 nm fluorescence, primary screen (AID 1108); settings: fluorescence 635 nm, higher = more signal;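 note: E7 fragment applied at 1 µg/mL in TBST for 1 h at 4 C; score combines spot fluorescence with its signal to noise ratio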
[2] = hepatitis C replication reporter changes, two-sided – Huh7 cells, luciferase reporter, HCV replication inhibitor project, primary screen (AID 1109); settings: Huh7 HCV replicon luciferase reporter, 48 h; higher = more signal;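 note: huh7 hepatoma cells harbouring a luciferase neomycin HCV replicon reporter; luciferase luminescence as measure of HCV replicon replication; test concentration not given here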
[3] = target: Left-right determination factor 2 (Homo sapiens) (UniProt O00292); assay: small molecules binding LEFTY2 protein – biochemical, small-molecule microarray, 635 nm fluorescence scan, primary screen (AID 1110); settings: higher = more signal
Sequence of Left-right determination factor 2 (Homo sapiens) (O00292 whole entry, looked up): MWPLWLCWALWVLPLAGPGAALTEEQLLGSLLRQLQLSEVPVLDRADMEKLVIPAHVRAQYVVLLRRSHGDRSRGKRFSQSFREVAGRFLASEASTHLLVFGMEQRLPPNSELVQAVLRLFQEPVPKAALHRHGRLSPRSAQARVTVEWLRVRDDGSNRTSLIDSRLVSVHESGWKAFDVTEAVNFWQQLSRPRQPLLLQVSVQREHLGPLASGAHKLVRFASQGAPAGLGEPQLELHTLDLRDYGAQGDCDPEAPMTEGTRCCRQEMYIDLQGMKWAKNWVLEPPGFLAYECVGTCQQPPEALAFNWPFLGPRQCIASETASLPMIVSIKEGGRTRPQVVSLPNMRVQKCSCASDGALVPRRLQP

[4] = target: Calmodulin-1 (Homo sapiens) (UniProt P0DP23); assay: small molecules binding calmodulin-1 with EGTA – biochemical, small-molecule microarray, Cy5-labelled CALM1, profiling panel (AID 1111); settings: Cy5-CALM1 binding fluorescence, higher = more signal;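 note: labelled calmodulin applied in Tris saline Tween buffer holding calcium plus EGTA and DTT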
[5] = target: Calmodulin-1 (Homo sapiens) (UniProt P0DP23); assay: small molecules binding Ca-loaded calmodulin-1 – biochemical, small-molecule microarray, Cy5-labelled CALM1, plus calcium, artefact control for SMM control-protein annotation, profiling panel (AID 1112); settings: Cy5-CALM1 binding fluorescence, higher = more signal;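 note: score merges spot fluorescence with signal to noise from triplicate slides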
[6] = probe aWnt5a binding to arrayed compounds – biochemical, biotinylated probe, 635/667 nm fluorescence, primary screen (AID 1113); settings: small-molecule microarray, higher = more signal;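 note: score merges 667 nm fluorescence intensity with signal-to-noise per printed feature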
[7] = probe aShh binding to arrayed compounds – biochemical, biotinylated probe, 635/667 nm fluorescence, primary screen (AID 1114); settings: small-molecule microarray, higher = more signal;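 note: probe is biotin-labelled aShh protein from a stem cell growth factor screen; measures binding of labelled protein to compounds printed on the slide; score merges feature fluorescence at 667 nm with signal-to-noise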
[8] = probe aNog binding to arrayed compounds – biochemical, biotinylated probe, 635/667 nm fluorescence, primary screen (AID 1115); settings: small-molecule microarray, higher = more signal;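 note: probe is biotinylated aNog protein used at 0.15 µg/mL for 1 h at 4 C; z-score combines 667 nm fluorescence of each spot with its signal to noise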
[9] = target: Torsin-1A-interacting protein 1 (Homo sapiens) (UniProt Q5JTV8); assay: compound microarray binding of lysate hLAP1 – cell lysate, small-molecule microarray, COS7 lysate, 635/667 nm fluorescence, primary screen (AID 1116); settings: 635 nm fluorescence, higher = more signal
Sequence of Torsin-1A-interacting protein 1 (Homo sapiens) (Q5JTV8 whole entry, looked up): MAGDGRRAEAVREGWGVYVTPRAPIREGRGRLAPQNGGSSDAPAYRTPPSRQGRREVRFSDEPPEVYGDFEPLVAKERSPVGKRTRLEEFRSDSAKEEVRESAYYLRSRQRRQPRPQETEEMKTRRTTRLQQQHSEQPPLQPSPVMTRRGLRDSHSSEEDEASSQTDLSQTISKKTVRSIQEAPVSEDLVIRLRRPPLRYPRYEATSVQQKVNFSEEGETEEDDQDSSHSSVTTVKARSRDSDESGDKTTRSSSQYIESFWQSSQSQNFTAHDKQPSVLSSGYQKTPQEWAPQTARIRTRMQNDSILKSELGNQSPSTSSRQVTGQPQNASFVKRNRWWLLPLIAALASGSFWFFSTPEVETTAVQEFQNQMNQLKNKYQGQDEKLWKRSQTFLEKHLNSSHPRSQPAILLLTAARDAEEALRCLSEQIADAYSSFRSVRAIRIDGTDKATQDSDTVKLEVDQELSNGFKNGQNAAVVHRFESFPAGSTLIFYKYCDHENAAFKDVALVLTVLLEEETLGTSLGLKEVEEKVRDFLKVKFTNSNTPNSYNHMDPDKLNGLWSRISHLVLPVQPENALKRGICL

[10] = target: Alpha-bungarotoxin (Bungarus multicinctus) (UniProt P60615); assay: compounds binding labelled alpha-BTX control protein – biochemical, small-molecule microarray, Alexa647 label, 635/667 nm fluorescence, artefact control for SMM control protein annotation, profiling panel (AID 1117); settings: alpha-BTX-A647 binding fluorescence, higher = more signal
Sequence of Alpha-bungarotoxin (Bungarus multicinctus) (P60615 whole entry, looked up): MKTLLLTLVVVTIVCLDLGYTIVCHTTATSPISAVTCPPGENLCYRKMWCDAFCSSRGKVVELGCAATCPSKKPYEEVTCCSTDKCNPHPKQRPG

| Compound | composite z-score [1] | z-score [2] | composite z-score [3] | composite z-score [4] | composite z-score [5] | composite z-score [6] | composite z-score [7] | composite z-score [8] | composite z-score [9] | composite z-score [10] |
| --- | --- | --- | --- | --- | --- | --- | --- | --- | --- | --- |
| CC1(C)C(=O)C(c2ccccc2)=C2CN3C(=O)N(CCc4ccccc4)C(=O)C3(Cc3ccc(F)cc3)C=C21 (stereo not given) | 0.754 | -1.47 | -1.24 | 1.11 | 0.725 | 0.317 | 0.717 | 1.8 | 0.551 | 0.273 |
| CC(C)[C@H]1NC(=O)[C@@]23C(=O)N[C@@H](Cc4ccccc4)C2[C@H](C)[C@@]2(C)O[C@H]2C3/C=C/C/C=C\CNC(=O)[C@H](Cc2ccccc2)NC1=O (stereo not given in full) | 1.33 | -0.26 | 0.736 | -0.28 | -0.584 | -0.158 | -0.0553 | -0.505 | 0.512 | 0.807 |
| CC(C)CNC(=O)[C@@]1(C)c2ccccc2C(=O)N(Cc2cc(C(F)(F)F)cc(C(F)(F)F)c2)[C@H]1c1ccc(CO)cc1 | 0.267 | -0.447 | -0.557 | -0.438 | 0.507 | -0.175 | -0.291 | -0.318 | 0.0492 | -0.0153 |
| [N-]=[N+]=NCc1ccccc1[C@H]1OC(c2ccc(OCCCO)cc2)=N[C@@]1(Cc1ccccc1)C(=O)NCCN1CCOCC1 | -0.442 | -1.62 | 0.293 | 0.572 | -0.138 | 0.0711 | 0.0088 | 1.97 | 1.28 | 1.78 |
| Cc1c(NC(=O)/C(C#N)=C/c2ccccc2Cl)c(=O)n(-c2ccccc2)n1C | -0.11 | 0.614 | 0.453 | 1.01 | -0.154 | -0.0377 | -0.588 | -0.226 | 0.858 | 0.42 |
| C=C(CCCC)/C(=C/C[C@H](OC(C)=O)c1ccc(OCCO)cc1)c1cc(C(=O)OC)ccc1OC | 1.37 | -1.69 | -0.399 | 0.142 | -0.212 | 0.027 | -0.221 | -0.132 | 0.405 | 0.558 |
| CC(C)C(=C=CC[C@@H](O)c1cccc(OCCO)c1)C[C@@H](O)c1ccccn1 | 0.0406 | -0.658 | -0.315 | -0.303 | -0.207 | -0.152 | -0.154 | -0.104 | 1.63 | -0.142 |
| Cc1ccc([C@H]2C(C(=O)O)=C[C@@H](C(C)(C)C)N2S(=O)(=O)c2ccc(C)cc2)cc1 | 1.41 | 0.0372 | 0.326 | 1.94 | 0.516 | 0.058 | 0.348 | 1.34 | 1.4 | 1.43 |
| CC1(C)C(=O)C(c2ccccc2)=C2CN3C(=O)N(CCc4ccccc4)C(=O)C3(Cc3ccc(C(F)(F)F)cc3)C=C21 (stereo not given) | 1.19 | -1.66 | -0.668 | 1.36 | 0.858 | 0.0226 | 1.05 | 1.8 | 0.393 | 0.234 |
| CC(C)[C@H]1NC(=O)[C@@]23C(=O)N[C@@H](Cc4ccccc4)C2[C@H](C)[C@@]2(C)O[C@H]2C3/C=C/CCC/C=C/CNC(=O)[C@H](Cc2ccccc2)NC1=O (stereo not given in full) | 1.41 | -0.565 | -0.0883 | -0.773 | -0.806 | -0.148 | -0.156 | -0.455 | -0.148 | -0.498 |
| COCCOC(=O)N1C(=O)[C@@]2(c3cc(C#Cc4ccc(OC)cc4)ccc31)[C@H](c1ccc(OCCO)cc1)N1[C@H](c3ccccc3)[C@H](c3ccccc3)OC(=O)[C@H]1[C@@H]2C(=O)Nc1nc2ccccc2s1 | 1.34 | -1.54 | 0.225 | 1.91 | 0.487 | 0.0017 | 1.52 | 0.0044 | 0.699 | 0.885 |
| CC(C)C(=C=CC[C@H](O)c1cccc(OCCO)c1)CCO | 0.133 | 0.121 | -0.0916 | -0.427 | -0.224 | -0.0165 | 0.201 | -0.272 | 0.0879 | 0.115 |
| O=c1cccc(-c2ccc(F)cc2)o1 | -0.399 | -0.228 | 0.55 | -0.236 | -0.33 | -0.1 | 0.216 | 0.0416 | -0.184 | 0.241 |
| C=CC[C@H](OC(=O)Nc1ccc(SC)cc1)c1ccc(OCCO)cc1 | -0.833 | 1.34 | -0.952 | -0.316 | 0.461 | -0.0994 | 0.0188 | 1.48 | -0.286 | 0.191 |
| C=C(CCCC)C(=O)CC[C@H](OC(C)=O)c1ccc(OCCO)cc1 | -0.319 | -2.73 | -0.0558 | -0.0294 | -0.92 | -0.102 | -0.262 | 0.0989 | -0.346 | 0.657 |
| C=C(/C(=C/C[C@@H](OC(=O)c1ccncc1)c1cccc(OCCO)c1)c1cnc2ccccc2c1)C(C)C | 1.08 | -1.96 | 0.775 | 0.0848 | 0.11 | 0.0215 | -0.0769 | 0.419 | 1.37 | 2.57 |
| O=C1[C@@H]2[C@@H](CC(COc3ccccc3)=C3[C@@H](CCc4ccccc4)OB(O)C[C@@H]32)C(=O)N1Cc1ccccc1 | -0.458 | -1.36 | 0.222 | 0.0454 | 0.171 | -0.124 | -0.0011 | -0.465 | -0.0169 | -0.0025 |
